# Measurements from the supplement of paper PMC8728848.
# This excerpt belongs to a sample that is enriched for the strongest signals.
# B1: PX15642A-pgi-501-20-501 (Parabacteroides gingivalis) (protein)
# chain: CELDRDPEGKDFQQPYTSFVQTKQNRDGLYALLRNTENPRMHFYQELQSDMYCTTITDGNSLAPFVNWDLGILNDHGRADEDEVSGIAGYYFVYNRLNQQANAFVNNTEAALQNQVYKNSTEIANAKSFLAEGKVLQALAIWRLMDRFSFHESVTEVNSGAKDLGVILLKEYNPGYIGPRATKAQCYDYILSRLSEAIEVLPENRESVLYVSRDYAYALRARIYLALGEYGKAAADAKMVVDKYPLIGAADASEFENIYRSDANNPEIIFRGFASATLGSFTATTLNGAAPAGKDIKYNPSAVPFQWVVDLYENEDFRKSVYIAKVVKKDKGYLVNKFLEDKAYRDVQDKPNLKVGARYFSVAEVYLILVESALQTGDTPTAEKYLKALSKARGAEVSVVNMEALQAERTRELIGEGSRLRDMVRWSIPNNHDAFETQPGLEGFANTTPLKAQAPVGFYAYTWEFPQRDRQTNPQLIKNWPI
# Tests used:
# Assay in all cases: glycan array binding signal (z-score within array); higher = stronger binding
# Settings in all cases: glycan notation: IUPAC condensed, linker removed
# Gal(b1-4)GlcNAc6P = target: Gal(b1-4)GlcNAc6P
# Outline: (§1)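 The binding signal is a Z-score computed within each array and averaged over linkers. Arrays of the same protein sequence at different concentrations or buffers were also averaged together. Data originate from 3228 arrays in the Consortium for Functional Glycomics database, kept only where the protein sequence was available.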
# [1] = target: GalNAc(b1-4)GlcNAc(b1-2)Man(a1-3)[GalNAc(b1-4)GlcNAc(b1-2)Man(a1-6)]Man(b1-4)GlcNAc(b1-4)GlcNAc
# Outline: as §1
# [2] = target: GalNAc(b1-4)GlcNAc(b1-3)GalNAc(b1-4)GlcNAc
# Outline: as §1
# Glc(a1-6)Glc(a1-6)Glc = target: Glc(a1-6)Glc(a1-6)Glc
# Outline: as §1
# [3] = target: GlcNAc(b1-2)Man(a1-3)[GlcNAc(b1-2)Man(a1-6)]Man(b1-4)GlcNAc(b1-4)[Fuc(a1-6)]GlcNAc
# Outline: as §1
# [4] = target: GlcNAc(b1-2)[GlcNAc(b1-6)]Man(a1-6)[GlcNAc(b1-4)][GlcNAc(b1-2)Man(a1-3)]Man(b1-4)GlcNAc(b1-4)GlcNAc
# Outline: as §1
# [5] = target: GlcNAc(b1-3)Gal(b1-4)GlcNAc(b1-3)Gal(b1-4)GlcNAc(b1-2)Man(a1-3)[GlcNAc(b1-3)Gal(b1-4)GlcNAc(b1-3)Gal(b1-4)GlcNAc(b1-2)Man(a1-6)]Man(b1-4)GlcNAc(b1-4)GlcNAc
# Outline: as §1
# [6] = target: GlcNAc(b1-3)Gal(b1-4)GlcNAc(b1-3)[GlcNAc(b1-3)Gal(b1-4)GlcNAc(b1-3)]GalNAc
# Outline: as §1
# [7] = target: GlcNAc(b1-4)GlcNAc(b1-4)GlcNAc(b1-4)GlcNAc(b1-4)GlcNAc
# Outline: as §1
# [8] = target: Man(a1-3)[Man(a1-6)]Man(a1-6)[Man(a1-2)Man(a1-3)]Man(b1-4)GlcNAc(b1-4)GlcNAc
# Outline: as §1
# Man(b1-4)GlcNAc = target: Man(b1-4)GlcNAc
# Outline: as §1
# [9] = target: Neu5Ac(a2-3)Gal(b1-3)[Neu5Ac(a2-6)]GlcNAc(b1-3)[Fuc(a1-3)[Gal(b1-4)]GlcNAc(b1-6)]Gal(b1-4)Glc
# Outline: as §1
# [10] = target: Neu5Ac(a2-3)Gal(b1-4)GlcNAc(b1-3)Gal(b1-4)GlcNAc(b1-2)Man(a1-3)[Neu5Ac(a2-3)Gal(b1-4)GlcNAc(b1-3)Gal(b1-4)GlcNAc(b1-2)Man(a1-6)]Man(b1-4)GlcNAc(b1-4)GlcNAc
# Outline: as §1
# [11] = target: Neu5Ac(a2-3)Gal(b1-4)GlcNAc(b1-3)Gal(b1-4)GlcNAc(b1-3)GalNAc
# Outline: as §1
# [12] = target: Neu5Ac(a2-3)Gal(b1-4)GlcNAc6S
# Outline: as §1
# [13] = target: Neu5Ac(a2-3)Gal(b1-4)[Fuc(a1-3)]GlcNAc(b1-3)GalNAc
# Outline: as §1
# [14] = target: Neu5Ac(a2-3)Gal6S(b1-4)[Fuc(a1-3)]GlcNAc
# Outline: as §1
# [15] = target: Neu5Ac(a2-3)[GalNAc(b1-4)]Gal(b1-4)GlcNAc(b1-3)GalNAc
# Outline: as §1
# [16] = target: Neu5Ac(a2-6)Gal(b1-4)GlcNAc
# Outline: as §1
# [17] = target: Neu5Ac(a2-6)Gal(b1-4)GlcNAc(b1-3)Gal(b1-4)GlcNAc(b1-3)Gal(b1-4)GlcNAc(b1-2)Man(a1-3)[Neu5Ac(a2-6)Gal(b1-4)GlcNAc(b1-3)Gal(b1-4)GlcNAc(b1-3)Gal(b1-4)GlcNAc(b1-2)Man(a1-6)]GalNAc
# Outline: as §1
# [18] = target: Neu5Ac(a2-6)GalNAc(b1-4)GlcNAc6S
# Outline: as §1
# [19] = target: Neu5Ac(a2-8)Neu5Ac(a2-3)[GalNAc(b1-4)]Gal(b1-4)Glc
# Outline: as §1
# [20] = target: Neu5Ac(a2-8)Neu5Ac(a2-8)Neu5Ac(a2-3)[Gal(b1-3)GalNAc(b1-4)]Gal(b1-4)Glc
# Outline: as §1
# [21] = target: Neu5Ac(a2-8)Neu5Ac(a2-8)Neu5Ac(a2-3)[GalNAc(b1-4)]Gal(b1-4)Glc
# Outline: as §1
# [22] = target: Neu5Ac(a2-8)Neu5Gc(a2-3)Gal(b1-4)GlcNAc
# Outline: as §1
# [23] = target: Neu5Gc(a2-3)Gal(b1-4)GlcNAc(b1-3)Gal(b1-4)GlcNAc(b1-2)Man(a1-3)[Neu5Gc(a2-3)Gal(b1-4)GlcNAc(b1-3)Gal(b1-4)GlcNAc(b1-2)Man(a1-6)]Man(b1-4)GlcNAc(b1-4)GlcNAc
# Outline: as §1
# [24] = target: Neu5Gc(a2-3)Gal(b1-4)[Fuc(a1-3)]GlcNAc
# Outline: as §1
# [25] = target: Neu5Gc(a2-8)Neu5Gc(a2-6)Gal(b1-4)GlcNAc
# Outline: as §1
binder,measurement,setting,value
B1,glycan array binding signal (z-score),Gal(b1-4)GlcNAc6P,-0.285
same,glycan array binding signal (z-score),[1],1.15
same,glycan array binding signal (z-score),[2],5.6
same,glycan array binding signal (z-score),Glc(a1-6)Glc(a1-6)Glc,1.35
same,glycan array binding signal (z-score),[3],0.116
same,glycan array binding signal (z-score),[4],-0.076
same,glycan array binding signal (z-score),[5],2.32
same,glycan array binding signal (z-score),[6],0.014
same,glycan array binding signal (z-score),[7],0
same,glycan array binding signal (z-score),[8],0.018
same,glycan array binding signal (z-score),Man(b1-4)GlcNAc,0.033
same,glycan array binding signal (z-score),[9],-0.808
same,glycan array binding signal (z-score),[10],0.992
same,glycan array binding signal (z-score),[11],-0.213
same,glycan array binding signal (z-score),[12],-0.486
same,glycan array binding signal (z-score),[13],3.38
same,glycan array binding signal (z-score),[14],-1.24
same,glycan array binding signal (z-score),[15],-1.14
same,glycan array binding signal (z-score),[16],-0.264
same,glycan array binding signal (z-score),[17],2.23
same,glycan array binding signal (z-score),[18],0.286
same,glycan array binding signal (z-score),[19],-0.038
same,glycan array binding signal (z-score),[20],1.75
same,glycan array binding signal (z-score),[21],0.122
same,glycan array binding signal (z-score),[22],15.5
same,glycan array binding signal (z-score),[23],0.077
same,glycan array binding signal (z-score),[24],-0.476
same,glycan array binding signal (z-score),[25],-0.753
